In PubChem BioAssay (NCATS):
Inconclusive results are not listed. The source made the active and inactive calls. The call rests on the fitted dose curve; in most records, active means well fitted inhibition curve with a large enough effect; inconclusive means small, poorly fitted or top-dose-only effect; inactive means no such curve, though single readings can be large or run the other way.

What follows are compounds tested against Rap guanine nucleotide exchange factor 3 (Homo sapiens) (UniProt O95398) (assay: Confirmatory qHTS for antagonist of cAMP-regulated guanine nucleotide exchange factor 3 (EPAC1) (AID 1645880; further: nearly all actives have a fitted effect of over 55% in size;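 on activity, negative = inhibition: plate controls were DMSO only for no effect and full effect of the ATA control for full effect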)). Conditions: EPAC1 Rap1B-BODIPY-GDP exchange, fluorescence; activity, negative = inhibition: at 115 µM (top of the series).
Chain of Rap guanine nucleotide exchange factor 3 (Homo sapiens) (O95398 whole entry, looked up): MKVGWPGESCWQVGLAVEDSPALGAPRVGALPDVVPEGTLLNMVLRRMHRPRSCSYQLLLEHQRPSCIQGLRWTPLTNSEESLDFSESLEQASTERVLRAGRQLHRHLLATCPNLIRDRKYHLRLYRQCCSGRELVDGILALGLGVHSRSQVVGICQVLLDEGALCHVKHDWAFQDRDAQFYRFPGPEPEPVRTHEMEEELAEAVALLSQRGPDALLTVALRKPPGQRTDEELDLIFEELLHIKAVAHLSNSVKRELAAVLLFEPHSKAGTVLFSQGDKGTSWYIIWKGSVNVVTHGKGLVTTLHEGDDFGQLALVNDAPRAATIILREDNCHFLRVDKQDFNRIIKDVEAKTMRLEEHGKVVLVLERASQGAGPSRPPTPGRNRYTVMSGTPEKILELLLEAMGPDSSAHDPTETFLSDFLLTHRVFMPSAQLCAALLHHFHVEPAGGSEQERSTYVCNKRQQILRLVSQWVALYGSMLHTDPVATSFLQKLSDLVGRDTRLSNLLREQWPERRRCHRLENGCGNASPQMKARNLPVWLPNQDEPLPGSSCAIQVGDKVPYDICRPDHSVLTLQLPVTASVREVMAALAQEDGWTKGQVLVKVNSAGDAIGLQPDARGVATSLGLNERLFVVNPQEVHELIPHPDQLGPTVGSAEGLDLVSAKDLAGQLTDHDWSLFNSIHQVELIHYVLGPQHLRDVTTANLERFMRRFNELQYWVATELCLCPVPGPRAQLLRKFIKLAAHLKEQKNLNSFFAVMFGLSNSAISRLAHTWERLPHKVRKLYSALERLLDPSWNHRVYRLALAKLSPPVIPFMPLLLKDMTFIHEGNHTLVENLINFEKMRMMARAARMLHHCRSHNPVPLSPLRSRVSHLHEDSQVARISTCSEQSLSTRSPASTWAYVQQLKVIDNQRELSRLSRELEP
Summary of the method: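 Nucleotide exchange uses 100 nM EPAC1, 250 nM RAP1B-BODIPY-GDP and 50 uM GDP, with compounds in a concentration-titration series. After 5 min at room temperature, fluorescence (480 nm ex/540 nm em) is read every 5 min for 30 min. Data are normalized to control ATA and DMSO.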
Potency means the concentration at half of the fitted maximal effect.

Structure (SMILES) | activity, negative = inhibition | Potency
COc1ccc2c3c(cccc13)C(=O)CC2 | 385% (inactive) | 
Cc1nc2ccccc2n2c(O)c(CC(=O)O)cc12 | 10.4% (inactive) | 
CC1=Nc2ccccc2/C1=C\c1nc(-c2ccc(F)cc2)oc1O | 35.3% (inactive) | 
CCN1CCc2c(sc(NC(=O)CSc3ccccc3)c2-c2nc3ccccc3s2)C1 | 124% (inactive) | 
Nc1ccc2c3c(cccc13)C(=O)N(c1ccccc1)C2=O | 407% (inactive) | 
Cc1nn(C)c(C)c1N1C(=O)c2cccc3c(N)ccc(c23)C1=O | 276% (inactive) | 
COCCn1c2nc(=O)n(-c3ccccc3)c(=O)c-2nc2ccccc21 | 265% (inactive) | 
COc1ccc(C(C#N)=Cc2ccccc2OC)cc1 | -20.3% (inactive) | 
Cc1ccc[n+](-c2nc([O-])sc2C=O)c1 | 17.4% (inactive) | 
O=C(O)c1ccccc1C1=Nc2ccc(O)cc2Oc2cc(O)ccc21 | 37% (inactive) | 
COc1cccc2c1C(=O)c1c(O)c3c(c(O)c1C2=O)CC(O)(C(=O)CO)CC3OC1CC(N(C)C)C(O)C(C)O1 (stereo not given) | 2.19% (inactive) | 
Cc1ccccc1C(=O)Nc1ccc(C(=O)OCc2cc(=O)n3c4c(sc3n2)CCCC4)cc1 | -37.5% (inactive) | 
Cc1cc(/C=C2\SC(=S)N(C)C2=O)c(C)n1-c1ccccc1O | -7.86% (inactive) | 
N#Cc1c(-c2cccs2)nc(SCC(=O)c2ccc(Br)cc2)[nH]c1=O |  | 22.4 µM (active)
Cc1cccc(N2C(=O)c3cccc4c(N)ccc(c34)C2=O)c1 | 366% (inactive) | 
CCN(CC)c1ccc2cc(S(=O)(=O)c3ccc(Cl)cc3)c(=O)oc2c1 | 190% (inactive) | 
Cc1ccc2oc(=O)c(/C=C(\O)c3ccccc3)nc2c1 | 86.7% (inactive) | 
CCN(CC)c1ccc(/C=C(\C#N)C(=O)c2ccc(Br)cc2)cc1 | 198% (inactive) | 
O=C1CSC(c2ccc(Cl)c(Cl)c2)N1c1nccs1 (stereo not given) | -18.6% (inactive) | 
O=c1c(/C=C(\O)c2ccc(F)cc2)nc2ccccc2n1-c1ccccc1 | 23.5% (inactive) | 

Structure (SMILES) | activity, negative = inhibition | Potency
Cc1ccc2oc(=O)n(Cc3ccccc3)c2c1 | -20.4% (inactive) | 
CCC1(c2ccccc2)NC(=O)N(CC(=O)Nc2ccc(OC)nc2)C1=O (stereo not given) | 4.79% (inactive) | 
Oc1ccc2nnc3c(Br)cnn3c2c1 | 20.8% (inactive) | 
O=C(C(=Cc1ccc(O)cc1)c1ccccc1)c1ccccc1 | -31.8% (inactive) | 
O=C(NCc1ccc(F)cc1)c1cccc2c1C(=O)c1ccc(N3CCC(Cc4ccccc4)CC3)cc1S2(=O)=O | 152% (inactive) | 
CCOc1cccc2sc(N3CCN(C(=O)C(C)(C)C)CC3)nc12 | -8.59% (inactive) | 
CCN(CC)c1ccc2cc(-c3nnc(-c4ccncc4)o3)c(=O)oc2c1 | 107% (inactive) | 
Cc1ccc(OCc2nc3ccccc3n2CC(C)C)cc1 | -26.8% (inactive) | 
CSc1ncccc1C(=O)OCc1c(F)cccc1Cl | -10.6% (inactive) | 
COc1cccc2c1C(=O)c1c(O)c3c(c(O)c1C2=O)CC(O)(C(C)=O)CC3OC1CC(N(C)C)C(O)C(C)O1 (stereo not given) | 10.3% (inactive) | 
CNc1ccc2c3c(cccc13)C(=O)N(C)C2=O | 264% (inactive) | 
CCOC(=O)C1=C(C)NC(SC)=C(C#N)C1CC(C)C (stereo not given) | -10.4% (inactive) | 
Cc1ccc(NC(=O)CSc2nnc(-c3cc4occc4n3C)n2-c2ccccc2C)c(Cl)c1 | -18.8% (inactive) | 
COc1ccc(/C=C2\C(=O)NC(=O)c3ccccc32)cc1OC | -56.4% (inactive) | 
CC(=O)Nc1ccc(Nc2c3c4c(cccc4n(C)c2=O)C(=O)c2ccccc2-3)cc1 | 0.399% (inactive) | 
CCCn1c(O)c(N=Nc2ccc3ccccc3n2)c2ccccc21 | -23.2% (inactive) | 
Cc1nc(Cl)c2c(n1)NC1=C(O2)C(=O)CCC1 | 16% (inactive) | 
COc1ccccc1NC(=O)/C(C#N)=C/c1cc([N+](=O)[O-])ccc1N1CCCC1 | 59.7% (inactive) | 
COc1ccccc1NC(=O)c1sc2nc(Cc3ccccc3)cc(C(F)(F)F)c2c1N | -4.56% (inactive) | 
Cn1nc(-c2ccccc2)c2nc3ccccc3nc21 | 234% (inactive) | 
